High-throughput results (PubChem BioAssay)
This is a sample that favours compounds with a hit; in the whole collection about 2.8% have one here.
Wee1 stabilizer – human Wee1 degradation inhibition, primary screen. AID 1321. 220,000 tested, 1.2% active. HeLa Luc-Wee1K328M stability, luciferase luminescence; 100% = proteasome inhibitor MG132 effect. P30291. reporter increase, % at 5 µM;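 active = activation above the mean of all tested compounds plus 3 SD, set per screening run, cut at about 8.8% in these data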;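 also: cells exposed to compound for 20 h before luminescence read; 0% = DMSO alone and 100% = MG132 at 30 µM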
HSV replic up – HSV replication enhancement | HSV replication augmentation in cells, fold increase | maximum fold increase | 220,000 tested, 0.005% active; in the data active = maximum fold increase above about 1.5; tested in PC3 cells
EP2 antag – blocks the human prostaglandin E2 receptor EP2. inhibition, % at 25 µM. 260,000 tested, 0.52% active. C6 glioma cells expressing human EP2, cAMP TR-FRET; cells stimulated with saturating PGE2. P43116;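 active = percent inhibition above 40 after rounding to a whole number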;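 also: rat C6 glioma host cells with rolipram phosphodiesterase inhibitor present; the protocol text gives 20 µM as final concentration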
Furin inhibitor – inhibitors of human furin; P09958; purified furin, fluorogenic substrate cleavage; inhibition, % at 20 µM or 30 µM; 220,000 tested, 0.061% active; AID 463115; in the data active = inhibition above about 25%
EP2 modulator – modulators of human EP2 prostaglandin E2 receptor | P43116 | EP2-expressing cells, cAMP HTRF FRET, PGE2 co-stimulation | induction, % at 25 µM | 260,000 tested, 0.83% active;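 active = compounds whose cAMP rise, as percent of the full-agonist control response, exceeds 60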;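 also: rat C6 glioma line stably carrying human EP2 under a CMV promoter; the protocol text gives 20 µM as final concentration; 100% = response of wells given 1 µM PGE2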
NCF1 inh – inhibitors of human p47phox binding. 220,000 tested, 0.53% active. p47phox/p22phox peptide binding, fluorescence polarization, 2 h. AID 1274. inhibition, % at 24.7 µM;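 active = inhibition above about 30%, limit read from the data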;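 also: 0% = p47phox with labelled peptide and 100% = labelled peptide alone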
EP2 cAMP induct – EP2 receptor cAMP induction, counter-screens negative; AID 1080; calls only at 20 µM (by protocol); 1,300 tested, 47% active; shares compounds with EP2 modulator; C6 glioma EP2 cells, cAMP HTRF induction; plus low (about EC15) PGE2 agonist;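 active = cAMP induction above 50% in the main assay while under 30% in all four parallel counter assays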;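 also: rat C6 glioma cells stably expressing human EP2 receptor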
Wee1 degr conf – human Wee1 degradation inhibition, confirmation; shares compounds with Wee1 stabilizer; HeLa Luc-Wee1K328M degradation, luminescence; vehicle 0%, proteasome-blocked wells 100%; activation, % at 5 µM; 1,100 tested, 4% active; AID 1410; in the data active = activation above about 8.9%
* marks the source's active call; other numbers are inactive results; i = inactive; . = no result given.

SMILES	Wee1 stabilizer	HSV replic up	EP2 antag	Furin inhibitor	EP2 modulator	NCF1 inh	Wee1 degr conf	others
COc1ccc(-c2nc(C)sc2CC(=O)N(CCN(C)C)C2CCCCC2)cc1	.	.	4	.	-34	.	.
CCn1cc(CN2CCCC(C(=O)c3sccc3C)C2)cn1 (stereo not drawn)	11*	i	6	1	-4	-1	1
O=C1NC(=O)N(Cc2ccccc2Cl)C(=O)/C1=C/c1cccs1	1	i	33	-3	-83	-20	.
CCC(=O)N1CCCc2cc(C(O)CN3CC=C(c4ccccc4)CC3)ccc21 (stereo not drawn)	.	.	10	.	-43	.	.
O=C1CCCN1C(=O)c1cccnc1	.	.	19	.	20	.	.
CCCCC(=O)N/N=C/c1c(O)n(CCc2ccccc2)c(=O)[nH]c1=O	21*	i	6	-21	-11	-21	2
COc1ccc(NC2=NC(C)(C)CS2)cc1	16*	i	4	-16	-4	-14	2
Cc1ccc(C2=CCN(CC(=O)Nc3nc(C)c(C)s3)CC2)o1	.	.	.	.	-82	.	.
COc1ccc(OCC(=O)N2CCN(Cc3ccc(C)cc3)CC2)cc1	.	.	10	.	-66	.	.
